Luciferase inh: firefly luciferase inhibition | 2.2% of 72,000 active | AID 411 | P08659 | purified firefly luciferase, luminescence, 8 min | Potency, µM (highest dose often 57.1 µM), usual class: inhibitors; active = well fitted inhibition curve with a large enough effect; inconclusive = small, poorly fitted or top-dose-only effect; also: nearly all actives have a fitted effect of over 40% in size
Target sequence (P08659 whole entry, looked up): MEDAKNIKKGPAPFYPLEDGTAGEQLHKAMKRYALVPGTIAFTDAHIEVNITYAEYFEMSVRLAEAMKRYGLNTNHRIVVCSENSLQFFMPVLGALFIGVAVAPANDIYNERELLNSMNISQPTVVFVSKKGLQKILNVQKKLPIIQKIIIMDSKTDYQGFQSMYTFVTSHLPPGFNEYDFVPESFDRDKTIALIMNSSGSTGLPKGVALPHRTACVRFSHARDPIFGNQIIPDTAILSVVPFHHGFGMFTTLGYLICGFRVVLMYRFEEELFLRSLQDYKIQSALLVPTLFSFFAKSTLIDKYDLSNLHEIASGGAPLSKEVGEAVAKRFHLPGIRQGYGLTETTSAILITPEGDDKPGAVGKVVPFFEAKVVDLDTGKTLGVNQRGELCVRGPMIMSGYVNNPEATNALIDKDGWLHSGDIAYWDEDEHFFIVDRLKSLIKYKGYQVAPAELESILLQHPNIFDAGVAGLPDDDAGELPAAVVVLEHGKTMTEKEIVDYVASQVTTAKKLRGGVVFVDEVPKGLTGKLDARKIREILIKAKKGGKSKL
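qHTS concentration-response profiling: light output of P. pyralis luciferase with luciferin and 10 uM ATP, imidazole buffer pH 7.2. Read by luminescence after 8-min room-temperature incubation.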
Bst PK mod: modulators of Bacillus stearothermophilus pyruvate kinase; purified pyruvate kinase, luminescence ATP production; ribose 5-phosphate activator present at AC10; Potency, µM; 1.2% of 51,000 active; AID 361; in the data active = potency below about 11 µM; inconclusive = mostly about 12 µM to 25 µM;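 the screen sought inhibitors and activators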
Hits are given with their value; 0 = inactive; ? = inconclusive; - = not tested or not shown; [ ] = remark or other dose. A selection: hits, their analogues and other compounds. The true share with any hit is near 2.5%.

SMILES	Luciferase inh	Bst PK mod
CCCn1cnc2c(SCC(=O)O)nc(N)nc21	0[11.4 µM]	-
CCOc1ccc(NC(=O)c2oc3ccccc3c2NC(=O)CC)cc1	0	5.4
O=C(Oc1ccc2c(c1)OCC2=O)c1ccccc1	0	0
CCCc1cc(C(=O)Nc2sc3c(c2C#N)CCC3)no1	0	-
CCOC(=O)C1CCN(c2nc3ccccc3nc2C(C#N)C(=O)OCCOC)CC1 (stereo not given)	0	2.3
COc1ccc(NC(=O)C2CCC(=O)N2S(=O)(=O)c2ccc(C)cc2)c(OC)c1 (stereo not given)	0	11.3
O=C(NC1=NCCS1)c1ccc(OCC2CCCO2)cc1 (stereo not given)	25µM	-
COc1ccc(-c2nnc(SCC(=O)c3ccc(C)o3)o2)cc1	0	0
CN(C)CCSCCO	0[11.4 µM]	-
CN1C(=O)CSc2ccc(NC(=O)N3CCN(c4ccccn4)CC3)cc21	0	0
Cc1noc(C)c1COC(=O)c1cc(=O)[nH]c2ccccc12	0	0
Cn1c(-c2ccc(CN3CCCCC3)o2)nc2ccccc21	13µM	0
COc1cccc(C(=O)Nc2ccc3nc(N4CCOCC4)cc(C)c3c2)c1	0	-
O=C(CCC(=O)N1CCc2ccccc21)N1CCc2ccccc21	0	0
Cc1cc(=O)oc2cc(O)c(CN(C)CC(=O)O)cc12	0[11.4 µM]	-
CCN(CC)CCNc1ccnc2cc(Cl)ccc12	0	0
Cc1c(/C(O)=C2/C(=O)C(=O)N(CCN3CCOCC3)C2c2cccs2)cnn1-c1ccccc1 (stereo not given)	12.6µM	-
c1ccc(-c2ccc(OCCOCCn3cncn3)cc2)cc1	12.6µM	-
c1ccc2cc(NCNc3ccc4ccccc4c3)ccc2c1	0[11.4 µM]	-
C[C@H]1[C@H](C)CC[C@@]2(C(=O)O)CC[C@]3(C)C(=CC[C@@H]4[C@@]5(C)CC[C@H](O)C(C)(C)[C@@H]5CC[C@@]43C)[C@@H]12	0[11.4 µM]	-
O=C(NCc1ccco1)c1cnn2c(C(F)(F)F)cc(-c3ccccc3)nc12	0	-
C=CC(C)(C)c1[nH]c2ccccc2c1C1=C(O)C(=O)C(c2c[nH]c3c(CC=C(C)C)cccc23)=C(O)C1=O	0	-
Cc1cc(C(=O)Nc2sc3c(c2C#N)CCCCC3)cs1	15.8µM	0
c1cncc(-c2nnc3sc(-c4ccco4)nn23)c1	0	0
COc1ccccc1C(=O)Nc1ccccn1	16µM	?
SMILES	Luciferase inh	Bst PK mod
Nc1nc(SCc2ccc([N+](=O)[O-])cc2)c2ncn([C@@H]3O[C@@H](CO)[C@@H](O)[C@H]3O)c2n1	0	-
Cc1ccc(N[C@H](c2ccccc2)c2ccc3cccnc3c2O)cc1	0[11.4 µM]	-
COc1ccc(OCc2cccc(C(=O)O)c2)cc1	2µM	1.2
NCCNc1ncnc2ccc(Cl)cc12	0[11.4 µM]	-
OCCN(CO)CO	0[11.4 µM]	-
CCOc1ccc(-c2nn3c(-c4ccccc4)nnc3s2)cc1	0	5.09
O=C(CCCc1ccccc1)N1CCc2ccccc21	12.6µM	-
Cc1ccc2oc(-c3cccc(NC(=O)C4CCCO4)c3)nc2c1 (stereo not given)	20µM	0
CSc1nc2ccc(NC(=O)C3CC(=O)N(Cc4ccco4)C3)cc2s1 (stereo not given)	0	-
CN(C)c1ccc(C=Nc2cnn(C)c2C(N)=O)cc1	0	0
CCN1CCc2nc(NC(=O)c3ccc4c(c3)OCCO4)sc2C1	15.8µM	-
Nc1ccccc1C(=O)/C=C\c1ccc2c(c1)OCO2	3.2µM	-
CCN1CCc2nc(NC(=O)Cc3ccc4c(c3)OCCO4)sc2C1	0	0
CN1CC[C@@]2(CCN3CCc4c(oc5ccccc45)[C@@H]3C2)N(C)C1=O	0	-
CC(C)CNS(=O)(=O)c1ccc(CCC(=O)N2CCN(Cc3ccccc3)CC2)cc1	0	0
CCn1c(C)nc2cc(-c3nc4n(n3)Cc3ccccc3-4)ccc21	0.0501µM	0.0948
CCCC(=O)Nc1cccc(-c2nc3cc(C)c(C)cc3o2)c1	7.94µM	-
c1ccc([C@H](c2cccc3c2ccc2ccccc23)[C@H](c2ccccc2)c2cccc3c2ccc2ccccc23)cc1	0[11.4 µM]	-
C[N+](C)(C)c1ncnc2c1ncn2[C@@H]1C[C@H](O)[C@@H](CO)O1	0[11.4 µM]	-
COc1ccccc1Nc1nnc(SCC(=O)N2CCCC2)s1	0	0
NC(=O)c1cnn2c(C(F)(F)F)cc(-c3ccccc3)nc12	0	11
CCOC(=O)c1cc(-c2ccc(N)cc2)sc1N	12.6µM	?
CCOc1ccc(OCc2ccc(C(=O)N3CCCC3)o2)cc1	0	0
CCOc1ccc(-n2c(COc3ccc(C)cc3)nnc2SCC(N)=O)cc1	0	0
Cc1c(C(=O)O)c(O)cc2c1C(=O)c1c(O)c([C@@H]3O[C@H](CO)[C@@H](O)[C@H](O)[C@@H]3O)c(O)c(O)c1C2=O	0[11.4 µM]	-
SMILES	Luciferase inh	Bst PK mod
O=C(Nc1ccc(OC(F)(F)F)cc1)C1=NCCN1	10µM	0
COc1cccc(Nc2ncc3nc(-c4ccccc4)c(=O)n(C)c3n2)c1	0[11.4 µM]	-
CCNc1oc(-c2cccc3ccccc23)nc1C#N	0	0
c1ccc(CCCNc2nnnc3ccccc23)cc1	0[11.4 µM]	-
N=C(N)SCCCN	0[11.4 µM]	-
CCOC(=O)CNc1c(-c2ccc(O)cc2)nc2ccccn12	0	0
COc1ccc2c(c1)CCC1C2CC[C@]2(C)[C@H](NCCCCCCN3C(=O)C=CC3=O)CC[C@@H]12 (stereo not given in full)	0	-
CCCC(=O)Nc1cccc(-c2nc3ccccc3o2)c1	0	0
COc1ccc(-c2cc(C(=O)NCc3cccs3)no2)cc1OC	0	-
Cn1cnc2cc(OC(=O)c3ccccc3)ccc21	16µM	0
COc1ccc(NS(=O)(=O)c2cccc(C(=O)O)c2)cc1	0	0
O=C(O)/C=C\c1c2ccc(=O)c(O)c-2oc2c(O)c(O)ccc12	0[11.4 µM]	-
CCOC(=O)N/C(N)=N/c1nc2ccccc2s1	12.6µM	-
CN1CCN(c2ncc3nc(-c4cccc(C#N)c4)c(=O)n(Cc4ccc(F)cc4)c3n2)CC1	0[11.4 µM]	-
CC(=O)OC[C@@H]1O[C@@H](O/N=C2/C[C@@H](O)[C@@H](O)[C@@H]3[C@@H]4C(=O)N([C@@H](C)c5ccccc5)C(=O)[C@H]4CC[C@H]23)[C@H](OC(C)=O)[C@H](OC(C)=O)[C@@H]1OC(C)=O	0[11.4 µM]	-
c1ccc(COc2ccc(OCCCn3cncn3)cc2)cc1	20µM	-
CCOc1ccc(-c2nc(C#N)c(NCC(C)C)o2)cc1	0	0
Cc1ccc2c(c1)C(N1CCCC1=O)CC(c1ccco1)N2 (stereo not given)	10µM	?
CCOC(=O)N1CCN(C(=O)CSc2nnc(-c3ccc(C)c(C)c3)o2)CC1	0	-
O=C(O)/C=C\[C@H](O)c1ccc(Cl)cc1	0	-
CC1CCc2nc(NC(=O)CN3CCOCC3)sc2C1 (stereo not given)	0	0
O=C(c1ccco1)N1CCn2c1nc1ccccc12	0	-
O=C(Nc1cccc(-c2nc3cc(Cl)ccc3o2)c1)C1CCCO1 (stereo not given)	0	0
CCOC(=O)C1CCN(c2nc3ccccc3nc2C(C#N)C(=O)OC(C)COC)CC1 (stereo not given)	0	5.6
CCNc1ncc2nc(-c3ccccc3)c(=O)n(Cc3cccc(OC)c3)c2n1	0[11.4 µM]	-
O=C(O)c1ccc(COc2ccc(CO)cc2Cl)cc1	0	0
Cc1ccc(C2/C(=C(/O)c3cnn(-c4ccccc4)c3C)C(=O)C(=O)N2CCN2CCOCC2)o1 (stereo not given)	0	0

Screening data from PubChem BioAssay.
